Assay outcomes (PubChem)
Rows were chosen to be rich in hits. Some 4% of all compounds tested hit in one or more screens of this group.
Mdm2-MdmX inh: inhibitors of human Mdm2-MdmX association, primary screen, cell-based, luminescence, split luciferase, SaOS-2, uHTS. Protein Mdm4 (Homo sapiens) + E3 ubiquitin-protein ligase Mdm2 (Homo sapiens), …. SaOS-2 split-luciferase Mdm2/MdmX complementation. inhibition, % at 8 µM. 330,000 compounds, 3% hits;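 active = inhibition of at least 50% at 8 µM in the primary screen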
Target sequence (O15151 whole entry, looked up): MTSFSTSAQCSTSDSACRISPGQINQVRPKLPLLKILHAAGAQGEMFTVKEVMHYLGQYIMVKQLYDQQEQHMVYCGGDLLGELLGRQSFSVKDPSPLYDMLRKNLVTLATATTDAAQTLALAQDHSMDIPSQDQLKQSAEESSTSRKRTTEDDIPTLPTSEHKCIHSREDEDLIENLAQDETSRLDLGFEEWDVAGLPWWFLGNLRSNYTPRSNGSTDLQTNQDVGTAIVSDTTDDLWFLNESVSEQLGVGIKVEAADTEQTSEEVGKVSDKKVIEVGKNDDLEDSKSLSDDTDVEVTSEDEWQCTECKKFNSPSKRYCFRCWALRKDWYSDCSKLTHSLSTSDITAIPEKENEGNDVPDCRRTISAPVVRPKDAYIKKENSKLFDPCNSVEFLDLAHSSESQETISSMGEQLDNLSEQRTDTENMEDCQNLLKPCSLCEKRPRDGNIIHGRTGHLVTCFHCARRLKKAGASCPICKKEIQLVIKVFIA
Target sequence (Q00987 whole entry, looked up): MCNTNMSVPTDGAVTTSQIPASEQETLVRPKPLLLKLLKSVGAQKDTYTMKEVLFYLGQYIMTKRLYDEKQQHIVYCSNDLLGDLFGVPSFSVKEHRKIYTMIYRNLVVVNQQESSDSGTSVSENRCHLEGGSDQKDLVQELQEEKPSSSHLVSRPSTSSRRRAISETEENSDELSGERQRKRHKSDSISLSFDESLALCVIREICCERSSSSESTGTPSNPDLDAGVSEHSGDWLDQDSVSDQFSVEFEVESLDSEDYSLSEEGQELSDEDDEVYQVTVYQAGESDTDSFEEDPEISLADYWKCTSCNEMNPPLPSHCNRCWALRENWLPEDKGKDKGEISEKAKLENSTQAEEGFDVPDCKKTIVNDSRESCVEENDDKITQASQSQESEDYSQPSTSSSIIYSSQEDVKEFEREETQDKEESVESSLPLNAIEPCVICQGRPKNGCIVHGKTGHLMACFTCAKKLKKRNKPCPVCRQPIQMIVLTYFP
Jurkat NFkB inh: inhibitors of induced NF-kB luciferase reporter, primary screen, TCR NF-kB activation inhibitor project, cell-based, luminescence, uHTS | inhibition, % at 4 µM | Jurkat, PMA/ionomycin-induced NF-kB luciferase reporter | 330,000 compounds, 0.53% hits | AID 435003, 2010; in the data active = inhibition above about 50%
Beta apoptosis: inhibitors of cytokine-induced beta cell apoptosis, primary screen, luminescence; protection from apoptosis, % (no concentration beside the values); 300,000 compounds, 0.8% hits; INS-1E cytokine-induced death, ATP luminescence, 48 h; percent of positive-control rescue, neutral wells zero;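 active = Every replicate reaches about 75%, or at least half do and their mean reaches it too, limit read from the data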;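 also: 0% = cytokine-treated negative control wells and 100% = positive control rescue; higher means more ATP so stronger rescue from cytokine killing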
697 NFkB inh: inhibitors of PMA/ionomycin-induced NF-kB reporter, 697 cells, primary screen, B-cell NF-kB inhibitor project, cell-based, luminescence, uHTS; 697 B-cell NF-kB luciferase reporter, 16 h; inhibition, % at 4 µM; 330,000 compounds, 0.33% hits; AID 435022, 2010; in the data active = inhibition above about 35%
Gli-Sufu antag: Gli-Sufu pathway antagonists, primary screen, luciferase luminescence, Sufu-KO-LIGHT cells, uHTS; Sufu-KO-LIGHT fibroblasts, Gli luciferase reporter luminescence; inhibition, % at 5 µM; 340,000 compounds, 0.74% hits; AID 588413, 2011;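 active = inhibition above about 55%, limit read from the data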;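 also: 0% = DMSO-treated cells and 100% = wells with medium but no cells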
Mdm2 MdmX conf: Mdm2-MdmX complex disruptors, retested hits, confirmation, luminescence, single concentration | shares compounds with Mdm2-MdmX inh | Mdm2-MdmX binding, luminescent assay | inhibition, % at 8 µM | 10,000 compounds, 55% hits; in the data active = inhibition above about 40%
Full FLuc ctr: full-length luciferase signal inhibition, confirmation, counter-screen for Mdm2/MdmX interaction inhibitor project, cell-based, single concentration, SaOS-2; shares compounds with Mdm2-MdmX inh; SaOS-2 full-length luciferase counterscreen, luminescence; inhibition, % at 8 µM; 6,200 compounds, 77% hits;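 active = mean inhibition at 8 µM reaching about 37%, which flags the compound as non-specific, limit read from the data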;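 also: p53-null SaOS-2 cells with luciferase driven by a doxycycline-inducible promoter; compound on cells about two nights before reading with doxycycline added after day one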
The depositor's hits bear a star; · = no result given.

SMILES | Mdm2-MdmX inh | Jurkat NFkB inh | Beta apoptosis | 697 NFkB inh | Gli-Sufu antag | Mdm2 MdmX conf | others
Cc1ccc(CS(=O)(=O)c2ncc(Cl)c(C(=O)Nc3ccc(OC(F)F)cc3)n2)cc1 | 91.3* | 43.0 | 41.4 | -149.9 | -4.3 | 86.1* | Full FLuc ctr=53.7*
COc1ccc(C)cc1NC(=O)CNC(=O)[C@@H]1Cc2ccccc2CN1 | 3.9 | 4.6 | 2.5 | 2.2 | · | ·
Cc1ccc(NC(=O)c2nc[nH]c2C(=O)N[C@H](C)c2ccccc2)cc1 | 10.2 | 4.6 | -2.6 | -14.2 | 28.6 | ·
CCN(CC)c1ccc(N)cc1 | 80.1* | 12.2 | 108.4* | -4.6 | 60.9* | 14.8
Clc1ccc(Nc2ncnc3ccc(Br)cc23)cc1 | 77.3* | 16.2 | 20.5 | -42.1 | 5.7 | 60.8* | Full FLuc ctr=36.9*
COc1ccccc1-c1cc(C(F)(F)F)nc(S(=O)(=O)CCCC(=O)N2CCOCC2)n1 | 96.8* | 28.0 | -9.3 | -244.3 | -3.6 | 97.7* | Full FLuc ctr=1.4
CSc1ccc2c(c1)C(N1CCN(C)CC1)Cc1ccccc1S2 (centres undefined) | 68.9* | -3.7 | -3.6 | 15.1 | 9.5 | 29.1
COc1cc(C2CC(=O)N(c3ccc(C)cc3)C(=O)C2)cc(OC)c1OC | 53.7* | 21.5 | 7.3 | -34.7 | -16.1 | 40.9* | Full FLuc ctr=61.0*
CCCCNC(=O)c1ccc(N2CCOCC2)c(NS(=O)(=O)c2ccc(OC)cc2)c1 | 20.0 | 15.2 | -3.1 | 10.1 | 3.5 | ·
COc1cccc(N2CCN(C(=O)C3CCCN(c4ncnc5c4nc4n5CCCCC4)C3)CC2)c1 (centres undefined) | 40.5 | -13.1 | 5.0 | -16.9 | 16.0 | ·
Cc1cc(C)c(C(=O)COC(=O)c2cccnc2Cl)c(C)c1 | 4.5 | 10.9 | -4.1 | 7.0 | 6.5 | ·
Cn1c(CNC(=O)c2ccccc2F)nnc1SCCOc1ccccc1 | -12.7 | 8.4 | -1.1 | -19.6 | 10.0 | ·
Cc1cccc(C(=O)N[C@H](C(=O)Nc2ccc3c(c2)OCO3)C(C)C)c1 | 3.5 | 0.6 | 1.4 | 8.7 | 1.4 | ·
O=C(CCl)Nc1cc2[nH]c(=O)[nH]c2cc1Br | 93.8* | 31.0 | -2.0 | -51.2 | 13.7 | 74.0* | Full FLuc ctr=60.1*
Cc1sc(NC(=O)c2ccccc2)c(C(c2ccc(Cl)cc2)N2CCN(CCO)CC2)c1C (centres undefined) | 54.5* | 7.7 | -6.0 | 10.7 | 12.7 | 36.9 | Full FLuc ctr=84.1*
O=C(Nc1ccc(SC(F)F)cc1)c1ccc(F)cc1 | -126.9 | -105.5 | 1.9 | -103.9 | -72.0 | ·
COc1cc2c(cc1OC)C(c1cc3cccc(C)c3[nH]c1=O)N(C(=O)c1ccco1)CC2 (centres undefined) | 7.5 | -8.5 | 2.1 | -6.0 | · | ·
N#Cc1cc2cc3ccccc3nc2n2c(=O)c3ccccc3nc12 | 25.4 | 13.5 | -3.7 | 15.4 | 36.5 | ·
Cc1ccc(C)c(NC(=O)C(c2ccccc2)N2CCOCC2)c1 (centres undefined) | -16.2 | -12.3 | 11.2 | -5.9 | -3.3 | ·
O=C(CCN1C(=O)c2ccccc2C1=O)CN1CCOCC1 | -3.0 | 9.7 | 1.5 | 9.4 | -0.2 | ·
Cc1ccc(NC(=O)C2CCN(c3ncnc4sc(C)c(C)c34)CC2)cc1S(=O)(=O)N(C)C | 45.4 | 0.5 | 22.9 | -40.1 | 40.5 | ·
CC1=C(C(N)=O)C(c2ccc(Cl)c(Cl)c2)n2ncnc2N1 (centres undefined) | 1.3 | -13.8 | -4.0 | 3.3 | 2.2 | ·
COc1ccc(/C(C)=N/NC(=O)c2nnn(-c3nonc3N)c2-c2cccs2)cc1OC | 59.1* | 6.0 | 6.1 | -2.0 | -10.1 | -7.8
COc1ccc(S(=O)(=O)Nc2ccc3c(c2)C(=O)N([C@H](C)CO)C[C@H](C)[C@H](CN(C)Cc2ccc(C(=O)O)cc2)O3)cc1 | -9.3 | -1.3 | -4.2 | 0.1 | 18.7 | ·
O=C(NCc1ccc2c(c1)OCO2)c1ccc2c(c1)S(=O)(=O)c1ccccc1C2=O | 2.2 | -0.6 | 1.3 | 17.1 | -1.4 | ·
SMILES | Mdm2-MdmX inh | Jurkat NFkB inh | Beta apoptosis | 697 NFkB inh | Gli-Sufu antag | Mdm2 MdmX conf | others
COc1ccccc1N1CCN(C(=O)c2cn(Cc3ccccc3)nc2-c2cccnc2)CC1 | 4.6 | -4.9 | -10.9 | -16.8 | 11.8 | ·
O=C1NC[C@H](c2ccccc2)OC(=O)[C@H](Cc2ccc(F)cc2)CC/C=C/C[C@H]1CC(=O)N(CCO)Cc1ccccc1 | 78.0* | 4.2 | 2.4 | 19.1 | -1.9 | 68.2* | Full FLuc ctr=55.0*
O=C(CN1CCN(S(=O)(=O)c2ccc(Br)s2)CC1)N1CCCCC1 | -21.6 | -14.9 | 4.2 | -20.9 | -8.7 | ·
COc1ccc(CCNC(=O)C2CCN(S(=O)(=O)c3cccc4nsnc34)CC2)cc1OC | 8.0 | -1.8 | -2.5 | 22.1 | 4.0 | ·
CC(C)CN(CC(C)C)C(=O)CN1C(=O)NC2(CCc3ccccc3C2)C1=O (centres undefined) | -15.0 | -5.7 | · | 18.8 | 1.0 | ·
NC(=O)[C@@H]1CC2(CC(c3cccc(NC(=O)CC(c4ccccc4)c4ccccc4)c3)=NO2)CN1C(=O)c1ccc(Cl)cc1 (some centres undefined) | 52.1* | 14.2 | 3.4 | -1.6 | -2.0 | 33.4
COc1cccc(/C=N/Nc2nc(Nc3ccc([N+](=O)[O-])cc3)nc(N3CCCC3)n2)c1O | 96.1* | 44.8 | 59.9 | 18.2 | 23.7 | 89.4* | Full FLuc ctr=39.1*
Cc1cccc(-c2sc(Nc3ccccc3)n[n+]2-c2ccc(F)cc2)c1 | -5.4 | -28.5 | 6.1 | 22.4 | 14.8 | ·
Cc1ccc(C)c(Cn2nnc(C(=O)Nc3ccc4c(c3)OCCO4)c2N)c1 | -9.0 | -32.2 | 42.9 | -62.6 | -31.7 | ·
O=C(N/N=C/c1ccc([N+](=O)[O-])o1)c1sc2ccccc2c1Cl | 21.8 | 3.6 | -33.5 | -0.5 | -6.5 | ·
O=C(NCc1ccccc1)c1onc(CSc2ccccc2)c1C(=O)NCC1CC1 | 54.5* | -1.5 | 73.5 | 0.5 | 11.9 | 49.6* | Full FLuc ctr=81.4*
O=C(Nc1ccc(Cl)c(Cl)c1)Nc1ccccc1O | -220.7 | -112.4 | 5.9 | -140.4 | 7.4 | ·
O=C(Nc1nc(-c2ccccn2)cs1)c1ccc(F)c(S(=O)(=O)N2CCOCC2)c1 | 75.6* | 14.1 | 89.1* | -55.9 | 48.1 | 86.2* | Full FLuc ctr=25.6
Cc1cc([N+](=O)[O-])ccc1-c1ccc(/C=N/NC(=O)c2ccc(Br)o2)o1 | 95.2* | -5.4 | 65.3 | 21.9 | 8.8 | 16.1
